Laboratory results published in publication PMC5540273 (PLoS ONE, 2017).

Assays:
Settings in all cases: concentration: 1 μM, replicates: in singlicate; n = 1
FGFR1 = tested on: FGFR1
FGFR2 = tested on: FGFR2
FGFR3 = tested on: FGFR3
FGFR4 = tested on: FGFR4
FGR = tested on: FGR
FLT1 = tested on: FLT1
FLT3-autoinhibited = tested on: FLT3-autoinhibited
FLT3 = tested on: FLT3
FLT4 = tested on: FLT4
FRK = tested on: FRK
FYN = tested on: FYN
GAK = tested on: GAK
GCN2(Kin.Dom.2,S808G) = tested on: T1, GCN2(Kin.Dom.2,S808G)
T1 construct: gene EIF2AK4

GRK1 = tested on: GRK1
GRK2 = tested on: T2, GRK2
T2 construct: gene ADRBK1

GRK3 = tested on: T3, GRK3
T3 construct: gene ADRBK2

GRK4 = tested on: GRK4
GRK7 = tested on: GRK7
GSK3A = tested on: GSK3A
GSK3B = tested on: GSK3B
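Further: KINOMEscan kinase panel screen.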

| SMILES | %Inh (FGFR1) [%] | %Inh (FGFR2) [%] | %Inh (FGFR3) [%] | %Inh (FGFR4) [%] | %Inh (FGR) [%] | %Inh (FLT1) [%] | %Inh (FLT3-autoinhibited) [%] | %Inh (FLT3) [%] | %Inh (FLT4) [%] | %Inh (FRK) [%] | %Inh (FYN) [%] | %Inh (GAK) [%] | %Inh (GCN2(Kin.Dom.2,S808G)) [%] | %Inh (GRK1) [%] | %Inh (GRK2) [%] | %Inh (GRK3) [%] | %Inh (GRK4) [%] | %Inh (GRK7) [%] | %Inh (GSK3A) [%] | %Inh (GSK3B) [%] |
| --- | --- | --- | --- | --- | --- | --- | --- | --- | --- | --- | --- | --- | --- | --- | --- | --- | --- | --- | --- | --- |
| CC(C)(C)c1ccc(C(=O)Nc2cn3cc(-n4ccnc4)ccc3n2)cc1 | 0 | 22 | 11 | 7 | 0 | 0 | 21 | 71 | 0 | 10 | 21 | 0 | 27 | 42 | 51 | 0 | 12 | 21 | 2 | 14 |
| O=C(O)C(F)(F)F.O=c1[nH]ccc2nc(N[C@@H]3CCNC3)nc(Nc3cc(Cl)cc(Cl)c3)c12 [GSK2188764] | 0 | 0 | 25 | 27 | 44 | 0 | 67 | 23 | 9 | 4 | 52 | 74 | 69 | 92 | 47 | 32 | 86 | 70 | 49 | 19 |
| CCn1c(-c2nonc2N)nc2c(-c3ccccc3)ncc(OCCCN)c21.O=C(O)C(F)(F)F.O=C(O)C(F)(F)F [GSK260205] | 30 | 0 | 0 | 0 | 38 | 37 | 0 | 12 | 43 | 5 | 0 | 83 | 0 | 0 | 0 | 63 | 0 | 0 | 15 | 17 |
| Cc1nn2c(=O)cc(N3CCO[C@H](C)C3)nc2n1Cc1cccc(Cl)c1Cl [GSK2373693] | 6 | 12 | 12 | 63 | 6 | 33 | 13 | 0 | 18 | 5 | 7 | 8 | 0 | 11 | 0 | 17 | 3 | 0 | 0 | 69 |
| CN(C)c1ncnc2nc[nH]c12 [SKF-31736] | 0 | 0 | 0 | 0 | 0 | 0 | 0 | 0 | 0 | 0 | 0 | 0 | 0 | 43 | 0 | 0 | 38 | 0 | 1 | 28 |
| Cc1ccc(-c2ccc3occ(-c4ccc(S(C)=O)cc4)c3c2)nn1 (stereo not drawn) | 0 | 2 | 4 | 0 | 15 | 0 | 0 | 0 | 0 | 0 | 0 | 0 | 1 | 12 | 0 | 0 | 7 | 0 | 3 | 0 |
| Nc1ncc(-c2cn[nH]c2)c2scc(-c3ccc4c(c3)CCN4C(=O)Cc3ccccc3)c12 [GSK2593067] | 37 | 31 | 19 | 0 | 80 | 83 | 13 | 98.4 | 43 | 38 | 65 | 32 | 97.8 | 10 | 0 | 0 | 0 | 0 | 2 | 11 |
| COC(=O)Nc1nc2ccc(Oc3ccc(CC(=O)Nc4cc(C(F)(F)F)ccc4F)cc3)cc2[nH]1 [GW680903] | 0 | 6 | 8 | 4 | 10 | 93 | 20 | 99.3 | 72 | 19 | 37 | 0 | 2 | 0 | 0 | 66 | 0 | 0 | 5 | 0 |
| Cc1ccc(O)cc1Nc1ccnc2cc(-c3ccc(CN4CCCCC4)o3)ccc12 [GW557777] | 25 | 21 | 0 | 2 | 100 | 89 | 8 | 43 | 68 | 99.9 | 99.7 | 99.6 | 0 | 0 | 0 | 0 | 13 | 0 | 0 | 0 |
